Results published in PubChem BioAssay AID624331 (National Center for Advancing Translational Sciences (NCATS), 2012).
Records with an inconclusive call do not appear. Activity calls are given as the source filed them. The call rests on the fitted dose curve; in most records, active means well fitted activation curve with a large enough effect; inconclusive means small, poorly fitted or top-dose-only effect; inactive means no such curve, though single readings can be large or run the other way.

Assay: qHTS assay for re-activators of p53 using a Luc reporter: Hit Validation with no p53 Expressed
Details: p53-null cells, luciferase reporter counter-screen; series mostly up to 46.1 µM
Text: The p53 tumor suppressor plays a key role in suppression of tumorigenesis and in human carcinogenesis. It is frequently found inactivated in human cancers, mainly by point mutation. These point mutations are found in a wide variety of human cancers and a majority of them affect the DNA binding domain of the protein. The point mutations either alter native p53 conformation or abolish DNA contact. Additionally, cancer cells with p53 mutations are more resistant to chemo-radiation therapies.
This counter screen was run against the hits identified from the primary screen. It uses a cell line that was not transfected with p53. Compounds that show activity in this counter screen show unspecific activation of the assay system and are excluded from further consideration.
NIH Chemical Genomics Center [NCGC]
NIH Molecular Libraries Probe Production Centers Network [MLPCN]
Assay Provider (PI): Yi Sung, University of Michigan at Ann Arbor
5ul of 1000 cells per well are dispensed in all wells except column 4, into white solid-bottom TC-treated Kalypsys plates. The cells are kept in Opti-MEM and supplemented with 10% FBS and dispensed using a Multidrop (Thermo). Then using the Kalypsys pin-tool, 23nl of compounds are pinned. The compounds are starting concentration at 10mM, with 1:5 dilution, 4 points, and the control compound nocodazole is pinned in column 1 at 25mM, 1:3 dilution, in duplicate, 25mM nocodazole is pinned in column 2. Please note, all concentrations are working concentrations. 5ul of 1pM purified luciferase enzyme is dispensed using the Kalypsys dispenser in column 4. Plates are incubated for 24 hrs at 37 deg C, 5% CO2, and 95% humidity. Then 4ul of the detection reagent Amplite (ABD Bioquest) is added using the Kalypsys dispenser. Plates are incubated for 10 min at ambient room temperature and are then read on the ViewLux (Perkin Elmer) using a clear filter for a luminescent read-out.
For COc1ccc(CN2CCNCC2)cc1, the outcome was “inactive”. For COc1ccc(NC(=O)C2C3CCC(O3)C2C(=O)O)c(OC)c1 (configuration not stated), the outcome was “inactive”. With O=C(N/N=C/c1c(O)n(C2CC2)c(=S)[nH]c1=O)c1ccccc1 the outcome was “inactive”. In the case of CCCCCCOc1ccc(CN2CCN(C)CC2)cc1, the outcome is reported as “inactive”. With N#Cc1cc2c(nc1SCC(=O)Nc1ccc(Cl)cc1)C1CCN2CC1 the outcome was “inactive”. In the case of O=C(N/N=C/c1c(O)n(Cc2ccccc2)c(=O)[nH]c1=O)c1ccccc1, the outcome is reported as “inactive”. With C=C(C)C(Cc1c(OC)ccc(C(=O)/C=C/c2ccc(O)cc2)c1O)OO (configuration not stated) the outcome was “inactive”. With O=C(c1cc2c(s1)CCCC2)N1CCC2(CC1)OCCO2 the outcome was “inactive”. For COC(=O)C1=C(c2ccc(F)cc2OCc2ccccc2)C[C@@H]2CC[C@H]1N2C(=O)NCCOc1ccc(OC)cc1, the outcome was “inactive”. For CN(C)P(=O)(C(Cl)=C(N1CCCCC1)N1CCCCC1)N(C)C, the outcome was “inactive”. With CC1CCCCC1NC1CCN(C)CC1 (configuration not stated) the outcome was “inactive”. In the case of N=C1c2ccccc2CN1CC(=O)c1ccccc1, the outcome is reported as “inactive”. For Nc1ccccc1N=Cc1c(O)n(CCC2=CCCCC2)c(=O)[nH]c1=O, the outcome was “inactive”. In the case of COC(=O)C1=C(c2cccc(C#N)c2)C[C@@H]2CC[C@H]1N2C(=O)NC1CC1, the outcome is reported as “inactive”. For Nc1c(C(=O)NCc2ccco2)c2nc3ccccc3nc2n1Cc1ccc(F)cc1, the outcome was “inactive”. With N#Cc1cc2c(nc1SCC(=O)Nc1cc(Cl)ccc1Cl)C1CCN2CC1 the outcome was “inactive”. With Cc1cc(N2C(=O)C3CCCN3C2c2sccc2C)no1 (configuration not stated) the outcome was “inactive”.
